# Measured values as given in PubChem BioAssay AID1259418 (Broad Institute, 2018).
# Among all 3,400 compounds or so, about 840 (25%) were called active. Roughly 11% stayed inconclusive and do not appear here. The list is a sample of the results. Results with a measured potency or affinity are listed apart. Values without a mark were called inactive.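 The calls were made as follows: active = fitted half-maximal concentration of signal decrease at or below twice the sample's top tested concentration; inconclusive = flat curve between -70 and -30 percent, or poor fit; inactive = flat within 30 percent, signal rise, or potency above limit.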
# Test: T. gondii growth inhibition with IFN-gamma, dose response, cell-based, ME49Luc, HeLa, luciferase, 72 h (AID 1259418)
# Conditions: T. gondii ME49Luc in IFN-y HeLa, active compounds read low, -100% = high-dose IFN-γ control wells; at 19.5 µM unless noted
row,SMILES,max activity
1,CN1C(=O)CCc2cc(NC(=O)C3CCCCC3)ccc21,40.8%
2,CN1C(=O)CCc2cc(NC(=O)C3CCC3)ccc21,8.04%
3,COc1ccc(-c2nc(Nc3cc(OC)c(OC)c(OC)c3)c3ccccc3n2)cc1,-9.87% [at 0.16 µM]
4,O=C(CCC1N=C2c3ccccc3N=C(SCc3cc(=O)n4cc(Cl)ccc4n3)N2C1=O)NCc1ccc2c(c1)OCO2 (stereo not drawn),-18.4% [at 10 µM]
5,CCCCN(C)C(=O)Cn1c(=O)c(S(=O)(=O)c2ccccc2)cc2cc(C)ccc21,-7.02% [at 0.35 µM]
6,COc1ccc(C(=O)N2CCC3(CC2)Nc2ccc(C)c(C)c2-n2cccc23)cc1,7.01% [at 0.68 µM]
7,CCS(=O)(=O)N1CCC(C(=O)NCCc2csc(-c3ccccc3)n2)CC1,-17%
8,Cc1ccc(S(=O)(=O)N2CCC(C(=O)NCCc3csc(-c4ccccc4)n3)CC2)cc1C,12.1% [at 1.35 µM]
9,O=C(NCCc1csc(-c2ccccc2)n1)C1CCN(S(=O)(=O)c2ccccc2F)CC1,8.96% [at 0.16 µM]
10,Cc1ccc(S(=O)(=O)N2CCC(C(=O)NCCc3csc(-c4ccccc4)n3)CC2)c(C)c1,19.2% [at 0.35 µM]
11,COc1ccc(-c2nc3c(s2)CN(C(=O)Nc2ccccc2C(F)(F)F)CC3)cc1,102%
12,Cc1nc(Nc2ccc(F)cn2)sc1C(=O)N1CCC(C(N)=O)(N2CCCCC2)CC1,6.22%
13,COc1ccccc1NC(=O)Nc1ccc(-c2nc(-c3cccc(Br)c3)co2)cc1,8.23%
14,Cc1ccc2c(c1)cc(S(=O)(=O)c1ccccc1)c(=O)n2CC(=O)NCCC(C)C,-4.39% [at 5 µM]
15,COc1ccc(-c2nc(N3CCN(c4cccc(Cl)c4)CC3)c3ccccc3n2)cc1,-7.34% [at 10 µM]
16,COC(=O)c1ccccc1NC(=O)N1CCN(Cc2nc(-c3cccc(Cl)c3)oc2C)CC1,3.54% [at 2.6 µM]
17,COc1ccccc1NC(=O)CN1CCC2(CC1)N=C(c1ccc(Cl)cc1)C(=O)N2,-13.9% [at 1.35 µM]
18,Cc1ccc(C)c(-c2coc(-c3ccc(NC(=O)CC(C)C)cc3)n2)c1,-23% [at 10 µM]
19,COc1ccc(-c2nc(CSc3nc4c(c(=O)[nH]3)CN(Cc3ccccc3)CC4)c(C)o2)cc1,9.43% [at 1.35 µM]
20,Cn1cnc2c1C(C(=O)O)CN(C(=O)c1ccsc1)C2 (stereo not drawn),44.9%
21,C=CCN1CCC2(CC1)CC(NCc1ccc(C)s1)c1ccccc1O2 (stereo not drawn),-7.33% [at 1.2 µM]
22,O=C(CCC1Nc2c3ccccc3nc(=S)n2C1=O)NCCN1CCN(c2cccc(Cl)c2)CC1 (stereo not drawn),7.2% [at 5 µM]
23,CCCCNC(=O)CC1Nc2c3ccccc3nc(=S)n2C1=O (stereo not drawn),-20.7% [at 10 µM]
24,O=C(CC1Nc2c3ccccc3nc(=S)n2C1=O)NCc1ccccc1 (stereo not drawn),26.5% [at 2.6 µM]

row,SMILES,max activity
1,O=C(CCC1Nc2c3ccccc3nc(=S)n2C1=O)NCCN1CCN(c2ccccc2)CC1 (stereo not drawn),19.8% [at 0.16 µM]
2,CCCCCNC(=O)CC1Nc2c3ccccc3nc(=S)n2C1=O (stereo not drawn),-10.3% [at 10 µM]
3,COc1ccccc1CNC(=O)CC1Nc2c3ccccc3nc(=S)n2C1=O (stereo not drawn),46.9% [at 0.16 µM]
4,O=C(CC1Nc2c3ccccc3nc(=S)n2C1=O)NCc1ccc(F)cc1 (stereo not drawn),15.6% [at 0.16 µM]
5,O=C(CC1Nc2c3ccccc3nc(=S)n2C1=O)NCc1ccc(Cl)cc1 (stereo not drawn),15.8%
6,CCc1nc(OCC(=O)Nc2ccc(Br)cc2)c2ccccc2n1,33.9% [at 0.68 µM]
7,CCc1onc(C)c1C1CCCN1C(=O)Cn1nc(C(F)(F)F)c2c1CCCC2 (stereo not drawn),9.22% [at 2.6 µM]
8,CN(C)S(=O)(=O)N1C[C@@H]2CN(Cc3ccoc3)CCO[C@H]2C1,25.4%
9,Cc1cnc(N2Cc3nccn3CC(CN3CCCC3)C2)nc1 (stereo not drawn),46.2%
10,COc1ccc(-c2nc3c(s2)CN(C(=O)Nc2cc(C)ccc2C)CC3)cc1,75%
11,COc1ccccc1N(Cc1nc(-c2ccc(OC(C)C)cc2)oc1C)S(=O)(=O)c1ccccc1,-5.99% [at 1.35 µM]
12,CCOc1ccc(-c2nc(CN(c3ccccc3OC)S(=O)(=O)c3ccc(C)cc3)c(C)o2)cc1,17.2% [at 0.68 µM]
13,CCOc1ccccc1N(Cc1nc(-c2cccc(C)c2)oc1C)S(=O)(=O)c1ccccc1,3.42% [at 0.68 µM]
14,COc1ccc(-c2nc(CN(c3ccccc3OC)S(=O)(=O)c3ccccc3)c(C)o2)cc1,24.5% [at 10 µM]
15,CCOc1ccccc1CNc1nc(-c2ccc(OC)cc2)nc2ccccc12,-11.7% [at 0.35 µM]
16,NC(=O)C1(N2CCCCC2)CCN(c2ncc(NC(=O)c3ccccc3)cc2C(=O)O)CC1,14.4% [at 0.16 µM]
17,Cc1cccc(N2CCN(c3nc(-c4ccc(Cl)cc4)nc4ccccc34)CC2C)c1 (stereo not drawn),-29% [at 0.35 µM]
18,Cc1ccc2c(c1C)-n1cccc1C1(CCN(C(=O)c3cccc(Br)c3)CC1)N2,-13.6% [at 1.35 µM]
19,Cc1nc(OCC(=O)Nc2ccc(Cl)cc2Cl)c2ccccc2n1,23% [at 5 µM]
20,Cc1ccc(-c2coc(-c3ccc(NC(=O)C(C)C)cc3)n2)c(C)c1,-33.6% [at 5 µM]
21,Cc1ccc(-c2coc(-c3ccc(NC(=O)Nc4ccccc4F)cc3)n2)cc1,86.4% [at 10 µM]
22,Cc1oc(-c2ccccc2)nc1Cn1nnc(-c2nc(-c3ccc(C(F)(F)F)cc3)no2)c1C,47.1%
23,CN(C)C(=O)COCC1CN(S(C)(=O)=O)Cc2nnn(C)c21 (stereo not drawn),28%
24,Cc1csc(-c2cc(S(=O)(=O)N3CCC(Cc4ccccc4)CC3)c(C)s2)n1,-11.8% [at 0.16 µM]
